Molecules are shown by their SMILES. Where “and” joins values, the source holds several entries; their conditions need not be identical. Equal values may be shown once. Records with an inconclusive call do not appear. Calls of active or inactive are those of the source. The call rests on the fitted dose curve; in most records, active means well fitted inhibition curve with a large enough effect; inconclusive means small, poorly fitted or top-dose-only effect; inactive means no such curve, though single readings can be large or run the other way.
Potency means the concentration at half of the fitted maximal effect.

In this assay the target is Cytochrome P450 3A4 (Homo sapiens) (UniProt P08684). Description: qHTS Assay for Inhibitors and Substrates of Cytochrome P450 3A4 (AID 884). Further: nearly all actives have a fitted effect of over 50% in size. The conditions noted are these: recombinant CYP3A4, Luciferin-PPXE luminescence; series mostly up to 57.1 µM. The essentials: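 20 nM human CYP3A4 with 25 uM Luciferin-PPXE (at KM) in 200 mM KPO4, preincubated 10 min with compound; NADPH regeneration started a 60 min RT reaction. Luciferin detected by luminescence, normalized to 57 uM ketoconazole as full inhibition.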
Chain of Cytochrome P450 3A4 (Homo sapiens) (P08684 whole entry, looked up): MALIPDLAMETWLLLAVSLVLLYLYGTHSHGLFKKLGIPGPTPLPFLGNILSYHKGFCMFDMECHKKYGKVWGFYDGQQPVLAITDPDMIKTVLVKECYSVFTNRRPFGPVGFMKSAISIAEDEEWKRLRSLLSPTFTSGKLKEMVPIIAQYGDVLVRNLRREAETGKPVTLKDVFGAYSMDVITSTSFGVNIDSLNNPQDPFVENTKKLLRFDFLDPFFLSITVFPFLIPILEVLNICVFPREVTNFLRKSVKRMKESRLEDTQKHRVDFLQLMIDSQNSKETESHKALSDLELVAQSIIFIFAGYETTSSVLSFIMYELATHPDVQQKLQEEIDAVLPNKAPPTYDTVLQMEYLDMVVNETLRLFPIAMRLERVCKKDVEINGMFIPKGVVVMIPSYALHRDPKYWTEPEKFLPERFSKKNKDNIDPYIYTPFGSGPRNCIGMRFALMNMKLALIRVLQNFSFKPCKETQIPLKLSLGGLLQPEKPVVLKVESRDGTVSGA
For the compound `COC(=O)[C@@H]1C[C@H]2CC[C@H](O)C[C@H]2N1Cc1ccc(Cl)cc1`, the Potency was 12.6 µM (active). Under `O=C1[C@H]2[C@H]3[C@H](O)[C@H](O)C/C(=N/OC[C@@H](O)COCc4ccco4)[C@H]3CC[C@@H]2C(=O)N1Cc1ccc2c(c1)OCO2` stands 3.16 µM (active); under `COC(=O)NC(c1ccco1)C(C(C)=O)C(=O)OC` (stereo not drawn), 3.16 µM (active). Under `COC(=O)c1cccc(C23CC4(C2)[C@H](CN(Cc2cccnc2)[C@@H]4c2ccccc2)C3c2ccc(Cl)nc2)c1` (stereo partly drawn) stands 2 µM (active). As to `CCC1=C(OC(=O)N(CC)CC)N2C(=O)OC(=NCC(=O)OC)[C@]2(Cc2ccccc2)[C@H]2C1=CC[C@H]1C(=O)N(C)C(=O)[C@H]12`, the Potency was 10 µM (active). Take `COC(=O)c1ccc(C23CC4(C2)[C@H](CN(Cc2cccnc2)[C@@H]4c2ccccc2)C3c2ccccc2)cc1` (stereo partly drawn): the Potency is 3.98 µM (active). Under `COC(=O)N1[C@H](Cc2ccccc2)C=C[C@]1(C)C(=O)NCc1ccc(N(C)C)cc1` stands 0.794 µM (active).

Take `COC(=O)c1ccc(C(NC(=O)OCc2ccccc2)/C(C)=C/[C@@H](C)C(=O)NCc2cc(F)cc(F)c2)cc1` (stereo partly drawn): the Potency was 3.16 µM (active). Regarding `CC1(C(=O)NCCCNc2ncc(C(F)(F)F)cc2Cl)C=CC2(CCCCC2)N1C(=O)c1ccccc1` (stereo not drawn), the Potency is 7.94 µM (active).

In the case of `CCC1=C(OC(=O)N(CC)CC)N2C(=O)OC(=NCc3ccccc3)[C@]2(C)[C@H]2C1=CC[C@H]1C(=O)N(CC)C(=O)[C@H]12`, the Potency is 3.16 µM (active). With `CCC1=C2CC[C@H]3C(=O)N(CC(=O)OC)C(=O)[C@H]3[C@H]2[C@@]2(Cc3ccccc3)C(=NCCOC)OC(=O)N2C1=O`, the Potency is 12.6 µM (active).

For the compound `CO[C@@H]1COC(=O)C/C=C\[C@H](C)[C@@H](NS(=O)(=O)c2ccc(C)cc2)COC(=O)C/C=C\[C@@H]1C`, the Potency is 3.98 µM (active) and 3.16 µM (active). For the compound `C/C(CCC(=O)OC[C@@H]1O[C@H](C#Cc2ccccc2)C=C[C@@H]1Oc1ccc(C)cc1)=N/OC[C@@H](O)[C@H]1O[C@H]2OC(C)(C)O[C@H]2[C@@H]1O`, the Potency is 3.98 µM (active). `CCC1=C2CC[C@H]3C(=O)N(CC)C(=O)[C@H]3[C@H]2[C@@]2(C)C(=NCCc3c[nH]c4ccccc34)OC(=O)N2C1=O`: the Potency was 3.98 µM (active). To `CCC1=C(OC(=O)N(CC)CC)N2C(=O)OC(=NCC(=O)OC)[C@]2(C)[C@H]2C1=CC[C@H]1C(=O)N(C)C(=O)[C@H]12` belongs 12.6 µM (active). Under `CCC1=C2CC[C@H]3C(=O)N(c4ccccc4)C(=O)[C@H]3[C@H]2[C@@]2(Cc3ccccc3)C(=NCCOC)OC(=O)N2C1=O` stands 7.94 µM (active). Consider `CCC1=C2CC[C@H]3C(=O)N(CC)C(=O)[C@H]3[C@H]2[C@@]2(C)C(=O)N(CC(=O)OC)C(=O)N2C1=O`, for which the Potency was 7.94 µM (active).

As to `COc1ccc(O[C@H]2C=C[C@@H](c3ccccc3)O[C@@H]2CO/N=C\[C@@H](C)[C@H](OCc2ccccc2)C(C)C)cc1`, the Potency is 3.98 µM (active). With `CCN1C(=O)[C@H]2[C@H]3[C@H](O)[C@H](O)C/C(=N/O[C@@H](C)c4cc(-c5c(C)cc(C)cc5C)no4)[C@@H]3CC[C@@H]2C1=O`, the Potency was 3.98 µM (active).

In the case of `Clc1ccc(C2[C@H]3CN(Cc4cccnc4)[C@H](c4ccccc4)C34CC2(c2cccnc2)C4)cn1` (stereo partly drawn), the Potency was 2.51 µM (active).

Consider `FC(F)(F)c1ccc(C2[C@H]3CN(Cc4cccnc4)[C@H](c4ccccc4)C34CC2(c2ccccc2)C4)cc1` (stereo partly drawn), for which the Potency is 3.16 µM (active). In the case of `CCCNC(=O)OC[C@@H]1O[C@H](CCO/N=C(\C)CCN2CCc3nc(CC)c(CC)cc3C2)C=C[C@@H]1Oc1ccc(OC)cc1`, the Potency was 3.98 µM (active). Regarding `CCC1=C2CC[C@H]3C(=O)N(CC(=O)OC)C(=O)[C@H]3[C@H]2[C@@]2(C)C(=O)N(Cc3ccccc3)C(=O)N2C1=O`, the Potency is 15.8 µM (active). Turning to `C=CC[C@@H]1C=C[C@H](O/N=C(\C)CCN2CCCc3nc(C)c(C)cc32)[C@H](CO)O1`, the Potency is 2.51 µM (active).

As for `C=CC[C@@H]1C=C[C@H](O/N=C\[C@@H](C)[C@H](OCc2ccccc2)C(C)C)[C@H](CO)O1`, the Potency is 3.98 µM (active). Under `COC(=O)[C@@H]1C[C@@H]2CC[C@@H](O)C[C@@H]2N1CC1CCCCC1` stands 12.6 µM (active); under `c1ccc(C2[C@H]3CN(Cc4cccnc4)[C@H](c4ccccc4)C34CC2(c2cccnc2)C4)cc1` (stereo partly drawn), 1.58 µM (active); under `COc1c(O)c(O)cc2c1oc1c3ccccc3oc(=O)c21`, 25.1 µM (active).

The values are drawn from PubChem BioAssay (NCATS).
